What was measured:
[1] = target: T1, Inhibitor of nuclear factor kappa-B kinase subunit alpha (Homo sapiens) (UniProt O15111); conditions: at 1 µM
T1 sequence (whole entry): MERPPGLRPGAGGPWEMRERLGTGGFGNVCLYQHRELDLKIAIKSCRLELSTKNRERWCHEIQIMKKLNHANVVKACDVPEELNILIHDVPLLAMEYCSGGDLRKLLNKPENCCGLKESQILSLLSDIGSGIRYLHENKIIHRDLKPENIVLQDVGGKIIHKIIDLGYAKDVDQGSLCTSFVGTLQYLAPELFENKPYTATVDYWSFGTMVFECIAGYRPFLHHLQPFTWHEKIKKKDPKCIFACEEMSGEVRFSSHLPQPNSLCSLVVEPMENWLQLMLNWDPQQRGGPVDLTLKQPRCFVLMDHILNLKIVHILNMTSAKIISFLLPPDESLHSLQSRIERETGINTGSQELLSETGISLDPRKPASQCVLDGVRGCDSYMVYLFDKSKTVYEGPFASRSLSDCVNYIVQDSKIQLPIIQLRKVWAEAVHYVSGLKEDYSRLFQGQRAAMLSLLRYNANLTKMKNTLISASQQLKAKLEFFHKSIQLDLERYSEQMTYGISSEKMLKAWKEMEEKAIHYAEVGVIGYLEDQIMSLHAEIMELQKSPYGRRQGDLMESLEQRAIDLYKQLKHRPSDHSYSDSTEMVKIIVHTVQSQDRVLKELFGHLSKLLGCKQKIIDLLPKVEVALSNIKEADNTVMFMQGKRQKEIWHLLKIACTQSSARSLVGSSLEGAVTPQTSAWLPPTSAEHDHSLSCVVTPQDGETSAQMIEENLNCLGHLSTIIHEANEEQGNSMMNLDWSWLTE

[2] = target: T1, Inhibitor of nuclear factor kappa-B kinase subunit alpha (Homo sapiens); conditions: at 10 µM
[3] = target: T2, Inhibitor of nuclear factor kappa-B kinase subunit beta (Homo sapiens) (UniProt O14920); conditions: at 10 µM
T2 sequence (whole entry): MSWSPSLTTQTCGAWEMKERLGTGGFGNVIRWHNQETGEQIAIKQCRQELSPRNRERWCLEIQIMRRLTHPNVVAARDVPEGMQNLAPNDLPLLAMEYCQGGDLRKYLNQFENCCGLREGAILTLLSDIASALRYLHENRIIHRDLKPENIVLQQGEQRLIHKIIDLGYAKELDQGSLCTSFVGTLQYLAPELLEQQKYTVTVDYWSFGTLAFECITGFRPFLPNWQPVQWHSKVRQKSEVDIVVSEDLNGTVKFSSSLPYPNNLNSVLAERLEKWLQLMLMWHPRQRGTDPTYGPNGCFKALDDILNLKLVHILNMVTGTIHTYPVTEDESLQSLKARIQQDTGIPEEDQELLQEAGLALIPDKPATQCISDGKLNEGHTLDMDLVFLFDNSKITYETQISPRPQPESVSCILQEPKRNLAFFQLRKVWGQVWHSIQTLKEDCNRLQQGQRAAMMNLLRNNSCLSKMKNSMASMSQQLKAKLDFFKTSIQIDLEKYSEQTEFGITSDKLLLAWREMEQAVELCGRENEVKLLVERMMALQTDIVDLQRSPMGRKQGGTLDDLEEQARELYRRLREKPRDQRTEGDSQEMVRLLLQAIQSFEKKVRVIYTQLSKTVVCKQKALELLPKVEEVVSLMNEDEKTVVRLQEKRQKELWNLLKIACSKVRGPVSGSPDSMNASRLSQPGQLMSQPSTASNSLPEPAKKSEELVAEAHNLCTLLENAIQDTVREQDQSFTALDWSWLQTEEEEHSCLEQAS

[4] = target: Insulin receptor (Homo sapiens) (UniProt P06213); conditions: at 10 µM
[5] = target: Insulin receptor (Homo sapiens) (UniProt P06213); conditions: at 1 µM
[6] = target: Insulin receptor (Homo sapiens) (UniProt P06213); conditions: at 10 µM; remark: listed apart in the source
[7] = target: Interleukin-1 receptor-associated kinase 1 (Homo sapiens) (UniProt P51617); conditions: at 1 µM
[8] = target: Interleukin-1 receptor-associated kinase 1 (Homo sapiens) (UniProt P51617); conditions: at 10 µM
[9] = target: T2, Inhibitor of nuclear factor kappa-B kinase subunit beta (Homo sapiens); conditions: at 1 µM
[10] = target: Insulin receptor (Homo sapiens) (UniProt P06213); conditions: at 1 µM; remark: listed apart in the source

Chain of Insulin receptor (Homo sapiens) (P06213 28-758 limits assumed): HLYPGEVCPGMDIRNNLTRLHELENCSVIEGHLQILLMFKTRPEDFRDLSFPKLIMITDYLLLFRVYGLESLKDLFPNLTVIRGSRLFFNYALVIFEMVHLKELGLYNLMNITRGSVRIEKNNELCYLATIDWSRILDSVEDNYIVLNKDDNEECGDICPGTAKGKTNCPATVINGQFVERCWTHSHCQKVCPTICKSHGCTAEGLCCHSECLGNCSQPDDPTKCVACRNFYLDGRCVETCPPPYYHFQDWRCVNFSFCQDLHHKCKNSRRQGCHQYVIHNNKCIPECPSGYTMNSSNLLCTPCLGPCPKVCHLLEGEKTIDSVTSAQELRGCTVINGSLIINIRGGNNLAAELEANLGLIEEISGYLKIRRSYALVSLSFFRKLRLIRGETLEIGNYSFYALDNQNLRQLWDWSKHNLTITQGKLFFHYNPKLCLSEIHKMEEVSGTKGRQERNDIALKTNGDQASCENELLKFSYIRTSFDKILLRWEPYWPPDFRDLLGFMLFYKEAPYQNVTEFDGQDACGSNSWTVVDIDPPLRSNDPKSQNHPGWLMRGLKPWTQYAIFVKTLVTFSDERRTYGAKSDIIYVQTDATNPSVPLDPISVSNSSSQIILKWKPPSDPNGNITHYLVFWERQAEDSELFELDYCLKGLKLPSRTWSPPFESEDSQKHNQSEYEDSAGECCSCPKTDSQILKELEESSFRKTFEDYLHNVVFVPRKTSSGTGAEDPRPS
Chain of Insulin receptor (Homo sapiens) (P06213 763-1382 limits assumed): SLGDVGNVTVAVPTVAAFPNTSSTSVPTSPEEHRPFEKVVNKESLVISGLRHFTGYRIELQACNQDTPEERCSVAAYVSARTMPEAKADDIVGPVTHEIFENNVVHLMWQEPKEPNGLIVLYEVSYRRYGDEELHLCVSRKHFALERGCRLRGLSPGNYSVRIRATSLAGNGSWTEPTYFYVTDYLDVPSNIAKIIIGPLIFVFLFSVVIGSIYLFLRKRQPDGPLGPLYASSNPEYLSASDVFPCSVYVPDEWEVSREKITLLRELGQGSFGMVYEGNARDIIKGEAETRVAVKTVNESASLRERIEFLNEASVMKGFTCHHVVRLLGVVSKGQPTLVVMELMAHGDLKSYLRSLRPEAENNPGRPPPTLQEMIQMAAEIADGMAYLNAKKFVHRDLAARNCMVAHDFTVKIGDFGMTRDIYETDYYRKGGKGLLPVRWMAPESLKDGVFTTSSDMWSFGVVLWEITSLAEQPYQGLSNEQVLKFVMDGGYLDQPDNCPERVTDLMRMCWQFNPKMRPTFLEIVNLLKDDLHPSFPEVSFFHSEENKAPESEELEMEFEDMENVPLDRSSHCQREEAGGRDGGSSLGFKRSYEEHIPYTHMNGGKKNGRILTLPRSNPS
Chain of Interleukin-1 receptor-associated kinase 1 (Homo sapiens) (P51617 whole entry, looked up): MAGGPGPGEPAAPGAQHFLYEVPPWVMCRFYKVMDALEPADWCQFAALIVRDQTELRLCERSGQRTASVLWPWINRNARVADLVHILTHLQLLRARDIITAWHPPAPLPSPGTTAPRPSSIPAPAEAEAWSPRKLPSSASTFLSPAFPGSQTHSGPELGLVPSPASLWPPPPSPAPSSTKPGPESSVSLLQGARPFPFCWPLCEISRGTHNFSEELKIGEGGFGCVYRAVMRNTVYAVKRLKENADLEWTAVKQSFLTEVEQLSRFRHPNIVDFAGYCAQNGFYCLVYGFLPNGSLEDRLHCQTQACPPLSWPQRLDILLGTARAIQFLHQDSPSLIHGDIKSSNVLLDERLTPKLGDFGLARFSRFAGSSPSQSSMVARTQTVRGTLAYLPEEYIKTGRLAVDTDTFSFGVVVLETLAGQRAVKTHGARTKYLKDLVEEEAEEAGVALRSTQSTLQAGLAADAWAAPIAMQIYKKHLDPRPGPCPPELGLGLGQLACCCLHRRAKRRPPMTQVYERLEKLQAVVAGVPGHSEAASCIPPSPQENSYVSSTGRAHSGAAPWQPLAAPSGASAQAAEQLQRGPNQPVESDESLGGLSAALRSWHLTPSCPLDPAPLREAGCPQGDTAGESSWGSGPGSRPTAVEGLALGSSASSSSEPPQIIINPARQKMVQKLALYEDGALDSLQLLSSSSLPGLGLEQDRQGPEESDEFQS

Structure (SMILES) | residual activity [1] [%] | residual activity [2] [%] | residual activity [3] [%] | residual activity [4] [%] | residual activity [5] [%] | residual activity [6] [%] | residual activity [7] [%] | residual activity [8] [%] | residual activity [9] [%] | residual activity [10] [%]
COc1ccc2c(c[n+](C)c3c4cc5c(cc4ccc23)OCO5)c1OC | 97 | 83 | 84 | 130 | 99 | 84 | 96 | 83 | – | –
CC(C)[C@H](CO)Nc1nc(Nc2cccc(Cl)c2)c2ncn(C(C)C)c2n1 | – | – | – | 33 | 34 | 4 | 81 | 23 | 116 | 81
N/C(=N\[N+](=O)[O-])N/N=C\c1ccc(-c2cccc([N+](=O)[O-])c2)o1 | – | – | 99 | – | – | – | – | – | – | –
O=[N+]([O-])/C=C/c1ccc2c(c1)OCO2 | 91 | 94 | 95 | 85 | 96 | 102 | 95 | 83 | 98 | 117
O=C1NC(=O)c2c1c1c3ccccc3n3c1c1c2c2ccccc2n1C1CCC3O1 | 93 | 73 | – | 79 | 100 | 88 | – | – | – | 94
C[S+]([O-])c1ccc(-c2nc(-c3ccc(F)cc3)c(-c3ccncc3)[nH]2)cc1 (stereo unspecified) | 113 | 96 | 101 | 129 | 103 | 98 | 108 | 97 | 104 | 94
O=c1[nH]c2ccccc2n1C1CCN(Cc2ccc(-c3nc4cc5[nH]cnc5cc4nc3-c3ccccc3)cc2)CC1 | 118 | 109 | 102 | 75 | 103 | 98 | 103 | 88 | 101 | 119
O=C1Nc2ccc3ncsc3c2/C1=C/c1c[nH]cn1 | 8 | 1 | 25 | 31 | 80 | 36 | 28 | 7 | 68 | 85
COc1cc2ncnc(Nc3ccc(OCc4ccccc4)cc3)c2cc1OC | 105 | 99 | 103 | 98 | 102 | 104 | 81 | 102 | 117 | 115
COc1ccc2c(c1)/C(=C/c1cnc[nH]1)C(=O)N2 | 74 | 23 | 59 | – | – | – | – | 37 | – | –
c1cc(-c2cnn3cc(-c4ccc(OCCN5CCCCC5)cc4)cnc23)ccn1 | – | 86 | 85 | – | – | – | 23 | 2 | – | 138
O=C1c2ccccc2-c2nc3nnnn3nc21 | – | – | 81 | 102 | 104 | 109 | 109 | 103 | 111 | 121
COC(=O)[C@@]1(O)C[C@H]2O[C@]1(C)n1c3ccccc3c3c4c(c5c6ccccc6n2c5c31)C(=O)NC4 | 2 | 3 | 3 | 20 | 7 | 0 | 1 | 0 | 17 | 42
COc1cc(OC)c(/C=C2\C(=O)Nc3ccccc32)c(OC)c1 | – | – | – | 86 | 98 | 91 | 100 | 103 | – | 82
CCc1nc(-c2ccc(OC)cc2)[nH]c1-c1ccncc1 | 100 | 104 | 112 | – | – | – | – | – | 119 | –
CCn1cnc2c(Nc3cccc(Cl)c3)nc(N[C@@H]3CCCC[C@@H]3N)nc21 | 99 | 89 | 93 | – | 70 | 34 | 85 | 64 | – | –
CC(C)(C)c1cc(C=C(C#N)C#N)cc(Br)c1O | 101 | 99 | 99 | 108 | 109 | 105 | 117 | 107 | 98 | 122

— ChEMBL document CHEMBL2218924, “A broad activity screen in support of a chemogenomic map for kinase signalling research and drug discovery” (Biochem J, 2013)
